A short description of experiment [1]: small molecules captured by biotinylated probe aFSTL3 – biochemical, small-molecule microarray, fluorescence 635/667, stem cell growth factor project, primary screen (AID 1064).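 Note: measures binding of the biotinylated anti-FSTL3 antibody to printed compounds.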 The note with it: higher = more signal.
The nature of experiment [2]: binders from COS7 lysate, DM2A8 probe, primary screen, torsin A project, cell lysate, small-molecule microarray, fluorescence 635/667 (AID 1065). Particulars: higher = more signal, COS7 lysate expressing mutant human TOR1A.
Experiment [3] in a line: small molecules captured by biotinylated probe aFGF2 – biochemical, small-molecule microarray, fluorescence 635/667, stem cell growth factor project, primary screen (AID 1067).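 Note: measures binding of biotinylated aFGF2 protein to printed compounds on slides; z-score merges feature fluorescence and signal-to-noise across triplicate slides.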 Particulars: higher = more signal.
A short description of experiment [4]: small molecules captured by biotinylated probe aFGF10 – biochemical, small-molecule microarray, fluorescence 635/667, stem cell growth factor project, primary screen (AID 1071).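 Note: score merges 667 nm spot intensity and signal to noise from triplicate slides.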 Particulars: higher = more signal.
The target in experiment [5] is Neurogenic locus notch homolog protein 2 (Homo sapiens) (UniProt Q04721). The experiment can be described thus: small molecules binding Notch2 protein – biochemical, small-molecule microarray, 635 nm fluorescence, stem cell growth factors, primary screen (AID 1073). Particulars: higher = more signal.
The target of experiment [6] is Pro-neuregulin-1, membrane-bound isoform (Homo sapiens) (UniProt Q02297). The experiment in a line: small molecules binding neuregulin-1 protein – biochemical, small-molecule microarray, fluorescence 635/667, psychiatric disease protein project, primary screen (AID 1075).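 Note: score combines 667 nm spot fluorescence with signal to noise.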 Particulars: NRG1 binding, 635 nm fluorescence, higher = more signal.
The test system of experiment [7] is Neuregulin-1 EGF-like domain. The experiment in a line: small molecules binding NRG1 EGF domain – biochemical, small-molecule microarray, 635 nm fluorescence, primary screen (AID 1081).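 Note: binding of the protein to compounds printed on small-molecule microarray slides.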 The note with it: higher = more signal.
The nature of experiment [8]: FRG1 expression reporter modulators in myotubes – cell-based, C2C12 myotubes, firefly/Renilla luciferase, luminescence, FRG1 inhibition for FSHD, primary screen (AID 1084). Particulars: FRG1 promoter luciferase, higher = more signal, called active from +8 up or from −8 down.
A short description of experiment [9]: small molecules captured by biotinylated probe aFST – biochemical, small-molecule microarray, fluorescence 635/667, stem cell growth factor project, primary screen (AID 1086).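 Note: score merges 667 nm fluorescence with signal-to-noise of each printed compound spot.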 Particulars: higher = more signal.
Experiment [10] is described as follows: binders of probe aHhip on microarray, primary screen, stem cell growth factor project, biochemical, small-molecule microarray, fluorescence 635/667 (AID 1087).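 Note: score merges spot fluorescence at 667nm with spot signal to noise ratio.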 The note with it: higher = more signal.

Calls of active or inactive are those of the source.

Pro-neuregulin-1, membrane-bound isoform (Homo sapiens), sequence (Q02297 whole entry, looked up, the tested form may be a part, canonical isoform): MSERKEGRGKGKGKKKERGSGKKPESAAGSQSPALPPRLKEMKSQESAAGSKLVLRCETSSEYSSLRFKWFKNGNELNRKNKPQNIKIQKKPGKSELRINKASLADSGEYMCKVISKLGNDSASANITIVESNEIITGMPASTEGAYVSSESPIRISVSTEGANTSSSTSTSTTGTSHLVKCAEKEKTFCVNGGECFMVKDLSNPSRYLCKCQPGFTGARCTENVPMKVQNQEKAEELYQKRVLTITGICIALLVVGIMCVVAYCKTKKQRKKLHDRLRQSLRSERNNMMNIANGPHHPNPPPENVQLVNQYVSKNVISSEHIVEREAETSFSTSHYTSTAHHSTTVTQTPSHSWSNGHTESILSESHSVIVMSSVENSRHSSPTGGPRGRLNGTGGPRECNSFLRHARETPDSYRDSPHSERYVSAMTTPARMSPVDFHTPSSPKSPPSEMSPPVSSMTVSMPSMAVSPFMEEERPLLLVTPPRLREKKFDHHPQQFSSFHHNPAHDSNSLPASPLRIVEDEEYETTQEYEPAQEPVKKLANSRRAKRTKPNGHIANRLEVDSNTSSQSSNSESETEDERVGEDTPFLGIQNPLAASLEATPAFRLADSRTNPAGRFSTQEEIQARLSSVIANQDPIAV
Neurogenic locus notch homolog protein 2 (Homo sapiens), sequence (Q04721 whole entry, looked up, canonical isoform): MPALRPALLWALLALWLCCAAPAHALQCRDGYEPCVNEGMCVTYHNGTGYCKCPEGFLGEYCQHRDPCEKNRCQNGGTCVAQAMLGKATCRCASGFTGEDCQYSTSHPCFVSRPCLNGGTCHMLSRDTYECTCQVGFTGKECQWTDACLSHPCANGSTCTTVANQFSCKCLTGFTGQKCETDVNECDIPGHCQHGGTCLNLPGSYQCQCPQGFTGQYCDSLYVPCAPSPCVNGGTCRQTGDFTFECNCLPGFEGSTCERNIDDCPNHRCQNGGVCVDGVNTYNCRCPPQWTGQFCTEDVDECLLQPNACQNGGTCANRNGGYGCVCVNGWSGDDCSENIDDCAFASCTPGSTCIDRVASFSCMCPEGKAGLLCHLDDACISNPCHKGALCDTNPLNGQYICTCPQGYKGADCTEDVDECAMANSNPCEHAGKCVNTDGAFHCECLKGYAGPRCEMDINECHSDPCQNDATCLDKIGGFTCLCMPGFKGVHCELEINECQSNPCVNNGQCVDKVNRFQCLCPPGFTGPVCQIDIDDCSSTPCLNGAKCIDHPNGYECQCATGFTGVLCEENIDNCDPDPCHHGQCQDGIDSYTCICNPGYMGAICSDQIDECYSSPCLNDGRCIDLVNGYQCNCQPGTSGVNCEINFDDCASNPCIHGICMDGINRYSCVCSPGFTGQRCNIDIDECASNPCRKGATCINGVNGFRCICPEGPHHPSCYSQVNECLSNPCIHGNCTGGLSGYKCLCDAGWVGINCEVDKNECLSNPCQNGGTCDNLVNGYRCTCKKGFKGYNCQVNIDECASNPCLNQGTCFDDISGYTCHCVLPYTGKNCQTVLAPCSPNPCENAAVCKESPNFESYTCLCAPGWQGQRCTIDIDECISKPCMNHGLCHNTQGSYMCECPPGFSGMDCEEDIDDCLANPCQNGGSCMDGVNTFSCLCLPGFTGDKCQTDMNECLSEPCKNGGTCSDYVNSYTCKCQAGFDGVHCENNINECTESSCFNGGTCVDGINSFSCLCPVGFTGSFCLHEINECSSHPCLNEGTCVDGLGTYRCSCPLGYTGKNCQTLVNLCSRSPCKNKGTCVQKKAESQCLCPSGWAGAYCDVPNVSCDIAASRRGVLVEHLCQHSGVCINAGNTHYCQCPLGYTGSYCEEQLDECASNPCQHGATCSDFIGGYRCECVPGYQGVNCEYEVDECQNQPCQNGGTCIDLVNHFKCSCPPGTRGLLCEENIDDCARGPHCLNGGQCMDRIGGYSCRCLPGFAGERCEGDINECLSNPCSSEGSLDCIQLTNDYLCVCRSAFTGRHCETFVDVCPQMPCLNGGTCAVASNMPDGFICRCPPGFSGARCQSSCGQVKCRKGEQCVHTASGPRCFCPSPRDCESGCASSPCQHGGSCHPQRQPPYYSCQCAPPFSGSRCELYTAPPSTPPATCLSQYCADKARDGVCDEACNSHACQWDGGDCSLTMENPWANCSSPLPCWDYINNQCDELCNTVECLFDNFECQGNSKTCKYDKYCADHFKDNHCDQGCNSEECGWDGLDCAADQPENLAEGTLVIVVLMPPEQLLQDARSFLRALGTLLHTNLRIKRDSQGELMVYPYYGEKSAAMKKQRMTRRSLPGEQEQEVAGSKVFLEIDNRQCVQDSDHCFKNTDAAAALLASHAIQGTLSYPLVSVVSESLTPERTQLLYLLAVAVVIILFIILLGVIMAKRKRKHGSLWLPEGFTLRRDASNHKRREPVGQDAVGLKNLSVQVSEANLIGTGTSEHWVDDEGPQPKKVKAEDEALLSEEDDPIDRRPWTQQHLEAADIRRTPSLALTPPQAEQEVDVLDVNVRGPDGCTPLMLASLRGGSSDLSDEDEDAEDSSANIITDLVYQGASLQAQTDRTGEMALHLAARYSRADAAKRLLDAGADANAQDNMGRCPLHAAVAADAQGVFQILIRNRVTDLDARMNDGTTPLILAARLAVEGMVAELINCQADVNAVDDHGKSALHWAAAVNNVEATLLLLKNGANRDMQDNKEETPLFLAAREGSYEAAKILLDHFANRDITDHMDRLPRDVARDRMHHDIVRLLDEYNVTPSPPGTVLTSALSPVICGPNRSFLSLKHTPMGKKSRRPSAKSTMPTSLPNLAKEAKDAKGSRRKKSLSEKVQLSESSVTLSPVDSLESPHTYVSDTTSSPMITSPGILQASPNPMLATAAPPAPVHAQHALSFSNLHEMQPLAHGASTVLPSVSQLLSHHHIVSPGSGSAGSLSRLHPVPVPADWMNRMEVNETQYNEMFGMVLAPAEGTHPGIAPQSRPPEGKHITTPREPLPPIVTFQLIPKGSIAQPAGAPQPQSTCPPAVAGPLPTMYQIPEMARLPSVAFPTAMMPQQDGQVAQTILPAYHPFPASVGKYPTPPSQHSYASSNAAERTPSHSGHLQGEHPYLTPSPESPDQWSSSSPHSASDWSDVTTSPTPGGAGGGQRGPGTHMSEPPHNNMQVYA

For the compound `O=C1O[C@@H](c2ccccc2)[C@@H](c2ccccc2)N2[C@@H](c3ccc(OCCO)cc3)[C@]3(C(=O)Nc4ccccc43)[C@@H](C(=O)N3CCN(c4ncccn4)CC3)[C@H]12`, the composite z-score in experiment [1] is 0.0612; in experiment [2] it was 0.574; in [3] it was -0.0493; in [4] it was 0.267; in experiment [5], 1.25; in [6], 1.27. Moreover, the composite z-score in experiment [7] amounted to 1.34; in experiment [9] it was 0.847; in [10], 0.106. Also, the z-score in experiment [8] is -0.968 (inactive).
As to `COC(=O)C1(C)C=C2C(=C(c3ccccc3)C(=O)C2C)CN1` (stereo not given), the composite z-score is 0.84 in experiment [1]; 0.0679 in [2]; -0.0535 in experiment [3]; -0.18 in [4]; -0.167 in [5]; 1.96 in [6]. Besides, the composite z-score turned out to be 0.691 in [7], 0.313 in experiment [9] and 0.23 in experiment [10]. Also, the z-score in [8] was 2.35 (inactive).
`C=C(/C(=C/C[C@H](OC(C)=O)c1ccc(OCCO)cc1)c1cnc2ccccc2c1)C(C)C`: the composite z-score in experiment [1] was -0.195; in [2], 0.214; in [3], -0.122; in experiment [4], 1.11; in experiment [5], 1.01; in experiment [6], 0.69. Also, the composite z-score in [7] was 1; in [9] it was 0.182; in experiment [10] it was -0.333. For the same compound, in experiment [8], the z-score is 0.372 (inactive).
Turning to `Cc1cc2c(nc1C)CCCN2CC(C)ON=C1[C@H]2CCn3c(=O)n(-c4ccccc4)c(=O)n3[C@H]2[C@H](O)[C@@H]2O[C@H]12` (stereo not given in full), the composite z-score in experiment [1] was -0.335; in experiment [2], 0.533; in [3] it was 0.0477; in [4] it was 0.73; in experiment [5], 0.36; in experiment [6] it was 0.0785. Besides, the composite z-score in experiment [7] is 1.1; in [9] it was 0.265; in experiment [10] it was -0.194. Besides, in [8], the z-score is -0.325 (inactive).
Regarding `O=C1[C@H]2[C@H]3[C@H](O)[C@H](O)CC(=NOC[C@@H](O)COCc4ccco4)[C@H]3CC[C@H]2C(=O)N1C1CCCCC1`, the composite z-score in experiment [1] is -0.749; in [2], 2.19; in experiment [3] it was -0.254; in [4], -0.39; in experiment [5] it was -0.24; in experiment [6], -0.394. Moreover, the composite z-score in experiment [7] is 0.403; in [9], 0.101; in experiment [10], -0.156. Moreover, the z-score in experiment [8] is -0.784 (inactive).
As for `CC(C)=CCCC(C)=CCON=C1[C@H]2CCn3c(=O)n(Cc4cc5c(cc4Cl)OCO5)c(=O)n3[C@H]2[C@H](O)[C@@H]2O[C@H]12`, the composite z-score in [1] was -0.405; in [2] it was 1.2; in [3] it was -0.0481; in [4] it was 0.262; in [5], 0.405; in [6], 0.0535. The composite z-score is 0.177 in [7], 0.661 in experiment [9] and -0.328 in experiment [10]. For the same compound, in experiment [8], the z-score was 0.752 (inactive).
Consider `CC(C)c1ccc(NN2C(C(O)c3ccc4c(c3)OCO4)C=CC3C(=O)N(c4ccccc4)C(=O)C32)cc1` (stereo not given), for which the composite z-score in [1] is 0.542; in experiment [2] it was 0.461; in experiment [3], 0.0899; in [4], 0.839; in experiment [5], 1.34; in experiment [6], 1.82. Also, the composite z-score in experiment [7] amounted to 1.24; in experiment [9], 1.07; in [10] it was 0.103. Further, in experiment [8], the z-score was 2.22 (inactive).
As for `CC(CCC(=O)OC[C@H]1O[C@H](C#Cc2ccccc2)C=C[C@@H]1Oc1ccc(C)cc1)=NOC[C@@H](O)COCc1ccco1`, the composite z-score in [1] was 0.348; in experiment [2], -2.21; in [3] it was 0.0388; in experiment [4], -3.02; in [5] it was -2.5; in experiment [6] it was -0.837. In addition, the composite z-score was -0.295 in [7], -1.94 in experiment [9] and -0.389 in [10]. Also, the z-score in experiment [8] is -0.948 (inactive).
Consider `C#CCCCON=C1C[C@@H](O)[C@@H](O)[C@@H]2[C@@H]3C(=O)N(Cc4ccccc4)C(=O)[C@@H]3CC[C@H]12`, for which the composite z-score in experiment [1] is -0.304; in experiment [2], 0.251; in [3], -0.116; in experiment [4], 0.317; in [5] it was 0.69; in [6], 0.197. The values for the composite z-score in experiment [7], in experiment [9] and in experiment [10] were -0.0787, 0.149 and -0.169, respectively. Also, the z-score in [8] is -0.0765 (inactive).
On to `CC[C@@H](c1ccccc1)n1c(=O)n2n(c1=O)[C@H]1[C@H](O)[C@@H]3O[C@@H]3C(=NOCC(C)C)[C@H]1CC2`, for which the composite z-score in [1] is -0.427; in [2], 0.428; in experiment [3] it was -0.119; in experiment [4], 0.0304; in [5] it was 0.409; in experiment [6], -0.0258. Besides, the composite z-score in experiment [7] is 0.493; in experiment [9], 0.0308; in experiment [10] it was -0.0994. Moreover, the z-score in experiment [8] was 0.0491 (inactive).
On to `CO[C@H]([C@@H](C)[C@H](OC)c1ccccc1)[C@H](C)[C@@H](OC)[C@H](C)C(C)=O`, for which the composite z-score in [1] was -0.426; in experiment [2], -0.292; in experiment [3] it was -0.0785; in experiment [4], -0.154; in experiment [5] it was -0.448; in [6], -0.383. The composite z-score in experiment [7] was -0.944; in experiment [9], 0.0432; in experiment [10] it was 2.49. Moreover, in experiment [8], the z-score was 0.425 (inactive).
In the case of `CC(C)[C@@H](OCc1ccccc1)[C@H](C)C=NO[C@H](C)c1cn([C@H](CO)Cc2ccccc2)nn1`, the composite z-score is -0.479 in [1]; 0.227 in [2]; -0.228 in [3]; 0.616 in experiment [4]; 0.397 in [5]; -0.154 in [6]. Further, the composite z-score in [7] was 0.658; in [9], 0.344; in experiment [10] it was -0.409. Also, in experiment [8], the z-score was -0.757 (inactive).
On to `O=C1C2C=CC(C(O)c3ccc([N+](=O)[O-])cc3)N(Nc3ccc([N+](=O)[O-])cc3)C2C(=O)N1c1ccccc1` (stereo not given), for which the composite z-score in experiment [1] is 0.25; in experiment [2] it was -0.0145; in experiment [3] it was 0.154; in [4], 1.13; in [5], 1.63; in experiment [6], 1.55. Besides, the composite z-score in experiment [7] turned out to be 1.17; in experiment [9], 1.02; in experiment [10], 0.178. Moreover, in experiment [8], the z-score was -0.164 (inactive).
As for `CCOC(=O)[C@H](Cc1ccccc1)NC(=O)CCC1CC(OC(=O)NCc2ccc3c(c2)OCO3)CC2(CCCC(COC(=O)NCC(c3ccccc3)c3ccccc3)O2)O1` (stereo not given in full), the composite z-score in experiment [1] is -0.655; in experiment [2] it was 0.805; in experiment [3] it was -0.151; in experiment [4], 0.211; in experiment [5] it was 0.883; in [6] it was 0.716. Besides, the composite z-score in experiment [7] was 1.03; in experiment [9] it was 0.359; in experiment [10] it was -0.306. Moreover, the z-score in experiment [8] is 1.26 (inactive).
In the case of `CCOC(=O)[C@H](CC(C)C)NC(=O)CCC1CC(OC(=O)NCc2cccc3ccccc23)CC2(CCCC(COC(=O)NCCN3CCOCC3)O2)O1` (stereo not given in full), the composite z-score in [1] was -0.589; in experiment [2], 0.393; in experiment [3] it was -0.0788; in [4], 0.497; in [5] it was 0.999; in experiment [6], 0.442. Moreover, the composite z-score in experiment [7] is 0.983; in experiment [9], 0.112; in [10] it was 0.0176. In addition, the z-score in [8] is 0.986 (inactive).

These data come from PubChem BioAssay.
